# In PubChem BioAssay (NCATS):
# Results filed as inconclusive are left out. Active and inactive are the calls of the source. Calls come from the whole dose curve; as a rule, active = well fitted inhibition curve with a large enough effect; inconclusive = small, poorly fitted or top-dose-only effect; inactive = no such curve, though single readings can be large or run the other way.
# Tested on: Zika virus NS2B-NS3 protease (unlinked complex)
# Test: Primary screen GU Rhodamine qHTS for Zika virus inhibitors: Unlinked NS2B-NS3 protease assay (AID 1347159); note: nearly all actives have a fitted effect of over 60% in size
# Settings: Recombinant ZIKV NS2B-NS3 protease, Rhodamine110 substrate fluorescence; series mostly up to 107 µM; activity change, negative = inhibition: at the top concentration
# Procedure, shortened: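 A qHTS format was used, with compound concentrations ranging up to 114 microM. Each compound was preincubated with 25 nM NS2B-NS3 protease, and the substrate was then added at 1.5 microM. Curves were fitted with a 4-parameter Hill model.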
# % is set by controls: 0 for no effect and ±100 for the full control effect; potency is the fitted concentration of half-maximal effect.
SMILES,"activity change, negative = inhibition",Potency
Cc1cnc(Nc2ccc(F)cc2Cl)nc1-c1c[nH]c(C(=O)NC(CO)c2cccc(Cl)c2)c1 (configuration not stated),81.9% (inactive),–
C=C[C@H]1[C@H](O[C@@H]2O[C@H](CO)[C@@H](O)[C@H](O)[C@H]2O)OC=C(C(=O)OC)[C@H]1CCOC(=O)c1cc(O)c(O)c(O)c1,–,15.8 µM (active)
CO[C@H]1C[C@@H]2CC[C@@H](C)[C@@](O)(O2)C(=O)C(=O)N2CCCC[C@H]2C(=O)O[C@H]([C@H](C)C[C@@H]2CC[C@@H](OP(C)(C)=O)[C@H](OC)C2)CC(=O)[C@H](C)/C=C(\C)[C@@H](O)[C@@H](OC)C(=O)[C@H](C)C[C@H](C)/C=C/C=C/C=C/1C,0% [at 57.1 µM] (inactive),–
C=CC(C)(O)CC[C@H]1C(=C)CCC2[C@](C)(C(=O)O)CCC[C@@]21C (some centres not stated),-1.14% (inactive),–
CN[C@H](CC(C)C)C(=O)N[C@H]1C(=O)N[C@@H](CC(N)=O)C(=O)N[C@H]2C(=O)N[C@H]3C(=O)N[C@H](C(=O)N[C@H](C(=O)O)c4cc(O)cc(O)c4-c4cc3ccc4O)[C@H](O[C@H]3C[C@](C)(N)[C@@H](O)[C@H](C)O3)c3ccc(c(Cl)c3)Oc3cc2cc(c3O[C@@H]2O[C@H](CO)[C@@H](O)[C@H](O)[C@H]2O[C@H]2C[C@](C)(NCc3ccc(-c4ccc(Cl)cc4)cc3)[C@@H](O)[C@H](C)O2)Oc2ccc(cc2Cl)[C@H]1O,0% [at 32.5 µM] (inactive),–
CC1=CC(=O)C2C(C)(C)CCC[C@]2(C)[C@H]1CO (some centres not stated),-5.57% (inactive),–
COc1cc2c(cc1OC)N1C(=O)C[C@]34C=CCN5CC[C@@H]2[C@@H](CC3)[C@]514,-21.2% (inactive),–
